Measured values: publication PMC4336329 (PLoS ONE, 2015)
The campaign covered roughly 310,000 compounds. About 14,000 (4.5%) showed an effect of 50% or more. Effects have a minus sign here. The full list was thinned out, with strong results kept by preference.

Each compound was assayed against human ether-à-go-go-related gene (hERG) potassium channel (human, UniProt Q12809) (assay: primary screen, population patch clamp on CHO cells stably expressing hERG; higher = less effect of the substance).
human ether-à-go-go-related gene (hERG) potassium channel, sequence (Q12809 whole entry, looked up): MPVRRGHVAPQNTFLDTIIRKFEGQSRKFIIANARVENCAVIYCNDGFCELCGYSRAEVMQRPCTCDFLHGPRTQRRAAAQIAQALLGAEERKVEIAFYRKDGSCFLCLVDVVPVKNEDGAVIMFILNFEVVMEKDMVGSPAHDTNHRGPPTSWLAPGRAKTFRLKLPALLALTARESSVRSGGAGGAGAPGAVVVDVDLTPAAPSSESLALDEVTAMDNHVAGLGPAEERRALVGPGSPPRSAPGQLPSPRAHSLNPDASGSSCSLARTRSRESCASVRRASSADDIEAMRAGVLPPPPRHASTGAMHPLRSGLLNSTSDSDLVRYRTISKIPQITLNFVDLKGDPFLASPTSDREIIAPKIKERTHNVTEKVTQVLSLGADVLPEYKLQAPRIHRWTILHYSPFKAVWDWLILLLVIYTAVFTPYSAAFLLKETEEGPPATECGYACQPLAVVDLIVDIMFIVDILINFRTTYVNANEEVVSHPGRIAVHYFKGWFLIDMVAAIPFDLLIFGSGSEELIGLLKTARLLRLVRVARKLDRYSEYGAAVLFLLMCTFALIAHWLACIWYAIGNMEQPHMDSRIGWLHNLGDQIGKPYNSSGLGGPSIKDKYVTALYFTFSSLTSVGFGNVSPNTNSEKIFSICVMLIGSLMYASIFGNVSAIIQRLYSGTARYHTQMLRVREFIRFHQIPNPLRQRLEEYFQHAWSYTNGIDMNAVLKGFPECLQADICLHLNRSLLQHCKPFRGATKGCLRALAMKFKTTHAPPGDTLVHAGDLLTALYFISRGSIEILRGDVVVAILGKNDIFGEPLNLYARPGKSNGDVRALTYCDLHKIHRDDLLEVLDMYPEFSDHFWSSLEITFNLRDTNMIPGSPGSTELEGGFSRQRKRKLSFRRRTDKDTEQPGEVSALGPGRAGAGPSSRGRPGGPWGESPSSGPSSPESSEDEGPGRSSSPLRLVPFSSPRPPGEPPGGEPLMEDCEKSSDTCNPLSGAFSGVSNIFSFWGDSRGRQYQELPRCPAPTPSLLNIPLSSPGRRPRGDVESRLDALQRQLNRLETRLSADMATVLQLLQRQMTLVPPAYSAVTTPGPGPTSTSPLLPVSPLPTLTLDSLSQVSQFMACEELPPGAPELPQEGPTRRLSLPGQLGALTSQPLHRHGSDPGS
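Further: peak tail current of the secondary pulse compared with the same well before compound.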

| SMILES | hERG current change (%, negative = inhibition) at 10uM [%] |
| --- | --- |
| COCC(C)N=C1NN=C(c2cccs2)C(CC(=O)O)S1 (stereo not drawn) | 20 |
| CCN1CCN(c2ccc(S(=O)(=O)N3CCCCC3)cc2NC(=O)Cc2ccc(OC)cc2)CC1 | -60.1 |
| Cc1ccc(CSCCNC(=O)c2ccc(Cl)c(S(=O)(=O)N3CCOCC3)c2)cc1 | -40.5 |
| Cn1ccnc1SCC(=O)Nc1nc2ccccc2s1 | -25.1 |
| O=C(O)/C=C/C(=O)c1ccc(O)cc1 | 2.05 |
| CCOc1ccc(-n2c(SCC(N)=O)nnc2-c2cccnc2)cc1 | -5.57 |
| CCN(CC)c1ccc(NC(=S)NCC2CCCO2)cc1 (stereo not drawn) | 7.83 |
| Cc1cc(CNC(=O)COc2ccc(C)c(C)c2)c2ccccc2n1 | 2.15 |
| Cc1cc(C(=O)NNC(=O)c2ccc(C)s2)c(C)o1 | 3.91 |
| Cc1onc(-c2ccccc2)c1C(=O)N(C)CCc1ccccn1 | 7.12 |
| COc1cc(C(NC=O)C(=O)Nc2c(C)cccc2C)ccc1O (stereo not drawn) | 15.1 |
| CCOC(=O)CN1C(=O)SC(Nc2ccc(C)cc2)C1=O (stereo not drawn) | 27.1 |
| O=C(O)CCNc1nc(C(F)(F)F)nc2ccccc12 | 18.2 |
| CN(C)S(=O)(=O)c1ccc2nnn(OCC(=O)NC34CC5CC(CC(C5)C3)C4)c2c1 | -51.7 |
| COc1cccc(C2c3[nH]c4ccccc4c3C[C@H]3C(=O)N(c4ccccc4C(=O)NCCCN4CCOCC4)C(=O)N23)c1 (stereo partly drawn) | -19.9 |
| CCOc1ccc2[nH]c(=O)c(CN(CC3CCCN3CC)C(=O)NCc3ccccc3)cc2c1 (stereo not drawn) | -63.2 |
| O=C(NCC1CCCO1)c1ccc(Cn2c(=S)[nH]c3ccccc3c2=O)cc1 (stereo not drawn) | 18.2 |
| Cc1cc(Cl)ccc1OCC(=O)NCCCn1ccnc1 | -29.8 |
| CCC(C)NC(=O)CN1C(=O)NC2(CCOc3ccccc32)C1=O (stereo not drawn) | -9.56 |
| COc1ccc(C(=O)C2CCCN(Cc3cccn3-c3ccccn3)C2)c(OC)c1 (stereo not drawn) | -74.6 |
| Cc1ccc2nc(SCC(=O)N3CCC(Cc4ccccc4)CC3)nc(=O)n2c1 | -65 |
| N/C(=N\OC(=O)CSc1ccccc1)c1ccccn1 | 6.31 |

| SMILES | hERG current change (%, negative = inhibition) at 10uM [%] |
| --- | --- |
| Cc1cc(C(=O)CSc2nc(N)cc(N)n2)c(C)n1CCc1ccc(F)cc1 | -13.9 |
| COc1ccc2c(C)cc(N3CCN(c4ccc(F)cc4)CC3)nc2c1 | -25.7 |
| O=C(NCC(O)COc1ccc([N+](=O)[O-])cc1)Nc1ccccc1 (stereo not drawn) | -49.4 |
| CCOc1ccc(Nc2nc(N)c3ccccc3n2)cc1.Cl | -41.8 |
| CCC(C)NCCOCCOc1ccc(Cl)c(C)c1C.O=C(O)C(=O)O (stereo not drawn) | -31.7 |
| Cn1cc(CN2CCC(n3nccc3NC(=O)CCc3ccccc3)CC2)cn1 | 16 |
| CCC(=O)c1ccc2c(c1)N(CCCN(C)C)c1ccccc1S2.Cl | -63.5 |
| O=c1cc(CNc2cc(C(F)(F)F)cc(C(F)(F)F)c2)nc2sccn12 | -6.36 |
| COc1ccc(C(=O)C[n+]2ccc3c(c2)nnn3-c2ccccc2)cc1.[Br-] | -60.5 |
| CC(=O)NCCn1c(SCC(=O)Nc2ccc(C)cc2)nc2ccccc2c1=O | 5.81 |
| Cc1ccc(C(C)C)cc1OCCCCN1CCCC1 | -49 |
| O=C(O)c1cccc(-n2cccc2/C=N/O)c1 | 11.4 |
| Cc1cc(=O)[nH]c(SCC(=O)NCCOc2ccccc2)n1 | 1.39 |
| COc1ccc(C(C)NC(=O)c2ccc(Cl)cc2)cc1OC (stereo not drawn) | 0.0898 |
| C=C1C(C(=O)N2CCN(C)CC2)C1C(=O)N1CCN(C)CC1 (stereo not drawn) | -2.23 |
| Cn1cnnc1SCC(=O)Nc1ccccc1C(=O)NC1CCCC1 | 11.8 |
| CCOC(=O)C1CCCN(C(=O)c2cc(S(=O)(=O)N3CCCCCC3)ccc2OC)C1 (stereo not drawn) | -17.4 |
| NS(=O)(=O)c1ccc(NC(=O)CN2CCCc3ccccc32)cc1 | -5.73 |
| Cc1nc2ncnn2c(N2CCC(C(=O)NC3CCCC3)CC2)c1Cc1ccccc1 | -57.4 |
| CC(=O)c1ccc(N2CCN(CC(=O)Nc3ccccc3C(=O)NC3CC3)CC2)c(F)c1 | -27.9 |
| Cc1cc(-c2ccccc2)nc(N/N=C/c2ccco2)n1 | -0.804 |
| NNC(=O)Cn1c(COc2ccc(Cl)cc2)nc2ccccc21 | -9.34 |

| SMILES | hERG current change (%, negative = inhibition) at 10uM [%] |
| --- | --- |
| CCN(C(=O)COC(=O)c1cc(Cl)ccc1OC)c1c(N)n(Cc2ccccc2)c(=O)[nH]c1=O | 4.46 |
| CC1CN(S(=O)(=O)c2ccc(C(=O)N3CCc4ccccc43)cc2)CC(C)O1 (stereo not drawn) | 15.9 |
| Cc1ccccc1OCc1nnc2n1CC(C)S2 (stereo not drawn) | 7.43 |
| Cc1cc(=O)oc2cc(NC(=O)C3CC(=O)N(Cc4ccccc4)C3)ccc12 (stereo not drawn) | 5.29 |
| COc1ccc2c(=O)c3c(=O)n(Cc4ccco4)c(-c4ccc(C)cc4)nc3oc2c1 | -53.3 |
| Cc1[nH]c2c(C)cccc2c1CN1CCC(CO)(Cc2ccccc2)CC1 | -62.2 |
| COc1nc(N/N=C/c2ccccc2F)nc(N2CCCCC2)n1 | -15.6 |
| O=C(NCC(=O)N1CCN(c2ccccn2)CC1)c1ccc(Br)o1 | -15.3 |
| CCOc1ccc(C(=O)CCC(=O)Nc2ncccc2O)cc1 | 5.51 |
| CC(C)OC(=O)CCC1(C(=O)O)CCC(=O)NC1 (stereo not drawn) | 7.55 |
| O=C(Nc1ccc(-c2nc3ccccc3s2)cc1)C1=COCCO1 | 22.2 |
| COc1ccc(NC2CCN(C3CC(=O)N(c4ccc(F)c(Cl)c4)C3=O)CC2)cc1 (stereo not drawn) | -54.8 |
| Cn1nccc1C(=O)N1CCCC(C(=O)c2ccc(C(F)(F)F)cc2)C1 (stereo not drawn) | 6.14 |
| CC(=O)N1Cc2ccccc2CC1C(=O)O (stereo not drawn) | -7.43 |
| O=C(C[n+]1ccccc1)c1ccc(Cl)cc1.[I-] | 10 |
| Cc1cc(NCCN2CCOCC2)n2nc(C)c(-c3ccc(Cl)cc3)c2n1 | -50.2 |
| CCN(c1ccccc1)S(=O)(=O)c1ccc(C(=O)Oc2ccc(C(C)=O)cc2)cc1 | 8.41 |
| COC(=O)c1ccccc1NC(=O)N1CCN(C/C=C/c2ccccc2)CC1 | -45.1 |
| CCOc1ccc(CCNC(=O)/C=C/c2ccco2)cc1OCC | -70 |
| CC(C)CC(C(=O)NCc1ccccn1)N1C(=O)c2ccccc2C1=O (stereo not drawn) | -1.75 |
| COc1cc(N/C(N)=N/c2nc(C)cc(C)n2)cc(OC)c1 | -49.8 |
| CCOP(=O)(OCC)C(NC(=O)Nc1cccc(Cl)c1)C(N)=O (stereo not drawn) | 8.47 |

| SMILES | hERG current change (%, negative = inhibition) at 10uM [%] |
| --- | --- |
| O=S1(=O)N=C(N(CCO)/N=C/c2ccc(Br)cc2)c2ccccc21 | 15 |
| Cc1cc(C(=O)Nc2nc3ccc(Cl)cc3s2)nn1C | 5.89 |
| O=C(O)c1cc(-c2cccs2)nc2ccc(F)cc12 | 13.2 |
| CCOc1ccc(CSC2=NCCN2)cc1Cl.Cl | -50.9 |
| Cc1cccc(OCC(=O)N2CCN(Cc3ccncc3)CC2)c1.O=C(O)C(=O)O | 8.94 |
| C=CCc1ccc(OCCOCCOc2cccc3ccc(C)nc23)c(OC)c1.O=C(O)C(=O)O | -61.6 |
| O=C(NCCc1ccc(Cl)cc1)c1nnc(Cc2ccc(Cl)cc2)o1 | 10.1 |
| O=C(Nc1nc2ccccc2[nH]1)c1ccc(S(=O)(=O)N2CCOCC2)cc1 | 2.85 |
| CC(=O)n1cc([C@@H]2C=C(C(=O)NCc3ccccc3)O[C@H](OCc3ccc(CO)cc3)C2)c2ccccc21 | -26.6 |
| COc1cccc(NC(=O)CN(c2ccc3c(c2)OCO3)S(C)(=O)=O)c1 | 3.07 |
| CCC(CO)NC(=O)c1cccc(S(=O)(=O)N2c3ccccc3CC2C)c1 (stereo not drawn) | 2.65 |
| Cc1ccc(CN2CCN(/N=C/c3ccc(C(=O)O)cc3)CC2)cc1 | 5.6 |
| O=C(Nc1ccccc1N1CCCC1)c1cc(S(=O)(=O)N2CCOCC2)ccc1Cl | -34.5 |
| COc1ccc(Cc2noc(CN3CCCN(Cc4ccc(F)cc4)CC3)n2)cc1OC | -60.8 |
| O=C(/C=C/c1ccc([N+](=O)[O-])cc1)c1cccs1 | -23.4 |
| Cc1oc(-c2ccc(Cl)cc2)nc1CN1CCCC(C(=O)N2CCOCC2)C1 (stereo not drawn) | -53.8 |
| COc1ccc(/C=N/NC(=O)c2cccc(OC(F)(F)C(F)F)c2)c(OC)c1OC | -3.77 |
| c1cnc(N2CCN(Cc3c[nH]c4ccccc34)CC2)nc1 | -36 |
| CCOC(=O)c1cnc2nc(NCc3ccc(OCc4ccccc4)cc3)[nH]n2c1=O | 5.06 |
| Cc1ccc(S(=O)(=O)N(c2cccc(C(F)(F)F)c2)C2C=CS(=O)(=O)C2)cc1 (stereo not drawn) | 6.3 |
| COc1ccc(CN2CCN(Cc3cc(=O)oc4cc(C)ccc34)CC2)c(OC)c1OC | -80.2 |
